Laboratory results taken from PubChem BioAssay AID651640 (Broad Institute, 2012).
“And” between values parts separate entries of the source, which are not always exact repeats. Equal entries are not always repeated. The whole screen tested about 350,000 compounds, of which about 6,000 (1.7%) were called active. About 5% were inconclusive and are not listed. Cut-off read from the data, not from the text of the source: active = CPE inhibition above about 20% (passing the limit was not always enough); inconclusive = no clear call, values can overlap the other calls; tested in BHK-21 cells. The list comes from a sample in which actives are over-represented; it also holds similar structures and randomly drawn compounds. Some compounds were tested as several samples or in several runs, with calls that do not always agree.

Assay: inhibitors of DENV2 cytopathic effect, primary screen, cell-based, plate reader, single concentration (AID 651640);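 note: 0% = median of neutral control wells and 100% = median of positive control wells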
Conditions: DENV2-infected cells, cytopathic effect rescue, at 9.99 µM, stronger effect = higher value
In the case of `CC(C)(C)[S@@](=O)N1Cc2cc(C(=O)N3CCOCC3)nc(-c3cccc(-c4ccc(C#N)cc4)c3)c2[C@H]1CCO`, the CPE inhibition is reported as -2.86% (inactive).
For `O=c1[nH]c(-c2ccccc2)cn1C1CCN(Cc2ccc(-c3nc4ccc(F)cc4nc3-c3ccccc3)cc2)CC1`, the CPE inhibition was 33.2% (active).
With `CN1c2ccc(Br)cc2[C@@H]2[C@@H](CCN2C(=O)C2CCCCC2)[C@H]1CO` the CPE inhibition was 8.19% (inactive).
In the case of `Cc1noc(C)c1NC(=O)N(C)C[C@@H]1Oc2cc(Br)ccc2S(=O)(=O)N([C@@H](C)CO)C[C@H]1C`, the CPE inhibition is reported as 21.5% (active) and 2.3% (inactive).
With `CC(C)NC(=O)N(C)C[C@H]1OCCCC[C@H](C)Oc2ccc(NS(=O)(=O)c3cccs3)cc2C(=O)N([C@H](C)CO)C[C@@H]1C` the CPE inhibition was -5.44% (inactive).
In the case of `Cc1noc(C)c1S(=O)(=O)N(C)C[C@@H]1OCCCC[C@H](C)Oc2ccc(NC(=O)Nc3ccc4c(c3)OCO4)cc2C(=O)N([C@H](C)CO)C[C@@H]1C`, the CPE inhibition is reported as -3.84% (inactive).
With `COc1ccc(C#Cc2cccc(-c3nc(C(=O)O)cc4c3[C@@H](CCO)N(S(=O)C(C)(C)C)C4)c2)cc1OC` (some centres undefined) the CPE inhibition was 0.722% (inactive).
In the case of `COCC(=O)N(C)C[C@H]1Oc2cc(Br)ccc2S(=O)(=O)N([C@H](C)CO)C[C@H]1C`, the CPE inhibition is reported as 21.7% (inactive) and 31.3% (active).
In the case of `CCC(=O)Nc1ccc2c(c1)C(=O)N(C)C[C@H](OC)[C@H](C)CN(C(=O)c1ccccc1F)[C@@H](C)CO2`, the CPE inhibition is reported as 23.7% (active).
For `CC(C)NC(=O)N1[C@H](CO)[C@@H]2c3ccccc3N(C(=O)c3ccccc3F)C[C@@H]21`, the CPE inhibition was 54.6% (active).
With `CCCC#Cc1cnc2c(c1)C(=O)N([C@H](C)CO)C[C@@H](C)[C@@H](CN(C)C(=O)C1CCOCC1)O2` the CPE inhibition was -8.59% (inactive).
In the case of `COCCN(C[C@H]1[C@H](c2ccccc2)[C@@H](CO)N1C(C)=O)C(=O)c1cccnc1`, the CPE inhibition is reported as -2.67% (inactive).
For `COc1ccc(CNC(=O)C[C@H]2C[C@H](C(=O)N3CCOCC3)[C@@]3(CCC4CCCC4)c4[nH]c5ccc(Cl)cc5c4CCN3C2=O)cc1OC`, the CPE inhibition was 0.122% (inactive).
In the case of `CO[C@@H]1CN(C)C(=O)c2cc(NS(C)(=O)=O)ccc2OC[C@@H](C)N(C(=O)C2CCC2)C[C@@H]1C`, the CPE inhibition is reported as 23.4% (active).
In the case of `COc1ccc(CN(C)C[C@@H]2Oc3ccc(NC(=O)Nc4cccc5ccccc45)cc3C(=O)N([C@H](C)CO)C[C@H]2C)cc1`, the CPE inhibition is reported as 1.24% (inactive).
For `O=C(Cc1ccncc1)N[C@@H]1CC[C@H](CCn2cc(-c3ccccc3F)nn2)O[C@H]1CO`, the CPE inhibition was 2.31% (inactive).
For `C[C@@H]1CN([C@H](C)CO)C(=O)c2cc(C3=CCCCC3)cnc2O[C@@H]1CN(C)C(=O)c1ccc2c(c1)OCO2`, the CPE inhibition was -7.8% (inactive).
In the case of `COc1ccccc1CC1(C)C(=O)Nc2ccc(OC(F)(F)F)cc21` (centres undefined), the CPE inhibition is reported as 0.818% (inactive).
In the case of `C[C@@H]1CCCCO[C@@H](CN(C)Cc2ccncc2)[C@H](C)CN([C@@H](C)CO)C(=O)c2cc(NS(=O)(=O)c3ccccc3)ccc2O1`, the CPE inhibition is reported as -0.228% (inactive).
For `C[C@@H]1CCCCO[C@@H](CN(C)S(C)(=O)=O)[C@H](C)CN([C@@H](C)CO)C(=O)c2cc(NC(=O)Nc3ccc4c(c3)OCO4)ccc2O1`, the CPE inhibition was 12.2% (inactive).
With `O=S(=O)(NC[C@H]1[C@H](c2ccccc2)[C@H](CO)N1CC1CC1)c1ccccc1` the CPE inhibition was 16.5% (inactive).
For `C/C=C/c1ccc([C@@H]2[C@H](CO)N(CC3CCCC3)C23CN(C(=O)CC)C3)cc1`, the CPE inhibition was 2.47% (inactive).
For `C[C@H]1CN([C@@H](C)CO)C(=O)c2ccccc2-c2ccccc2CO[C@H]1CN(C)S(=O)(=O)c1ccccc1C#N`, the CPE inhibition was -1.68% (inactive).
In the case of `COC(=O)C[C@@H]1C=C[C@@H](NS(=O)(=O)c2cccc(OC)c2)[C@@H](CO)O1`, the CPE inhibition is reported as 1.84% (inactive).
For `C[C@@H]1CCCCO[C@H](CN(C)C(=O)Cc2ccccc2)[C@H](C)CN([C@@H](C)CO)C(=O)c2cc(NS(=O)(=O)c3ccc(F)cc3)ccc2O1`, the CPE inhibition was -10.6% (inactive).
In the case of `C[C@H](O)C#Cc1cnc2c(c1)C(=O)N([C@H](C)CO)C[C@H](C)[C@@H](CN(C)C(=O)Nc1ccc(F)cc1)O2`, the CPE inhibition is reported as 8.69% (inactive).
In the case of `COc1ccc2c3c([nH]c2c1)[C@@H](CO)N(Cc1cc(F)ccc1F)CC31CN(C(=O)C2CCC2)C1`, the CPE inhibition is reported as -7.65% (inactive).
With `COCC(=O)N1CC[C@@H]2[C@@H](CO)Nc3ccc(-c4ccc(C(=O)N(C)C)cc4)cc3[C@@H]21` the CPE inhibition was 5.72% (inactive).
With `CCC(=O)Nc1ccc2c(c1)OC[C@H](C)N(C(=O)c1ccncc1)C[C@H](C)[C@H](OC)CN(C)C2=O` the CPE inhibition was -6.05% (inactive).
With `O=C(Nc1ccccc1)N[C@@H]1CC[C@H](CCn2cc(C3(O)CCCC3)nn2)O[C@@H]1CO` the CPE inhibition was -11.6% (inactive).
In the case of `C[C@@H]1CN([C@H](C)CO)C(=O)Cc2cc(NC(=O)Nc3cccc4ccccc34)ccc2O[C@@H]1CN(C)Cc1ccc(C(F)(F)F)cc1`, the CPE inhibition is reported as 20.3% (active).
For `COc1ccc(NC(=O)N(C)C[C@@H]2Oc3ccc(NC(=O)CCC(F)(F)F)cc3C(=O)N([C@@H](C)CO)C[C@H]2C)cc1`, the CPE inhibition was -3.47% (inactive).
In the case of `C[C@H]1CN([C@@H](C)CO)C(=O)c2cccc(NC(=O)Nc3ccc(C(F)(F)F)cc3)c2O[C@H]1CN(C)CC1CCCCC1`, the CPE inhibition is reported as -8.84% (inactive).
In the case of `O=C(C[C@H]1C[C@H]2c3cc(NC(=O)Nc4ccccc4)ccc3O[C@H]2[C@H](CO)O1)NC1CCCC1`, the CPE inhibition is reported as 16.7% (inactive).
With `CN(C)CC(=O)N1[C@@H](CO)[C@H](c2ccccc2)C12CN(C(=O)c1cccc(F)c1)C2` the CPE inhibition was 49.2% (active).
With `CC(=O)N1[C@H](CN(CC2CCC2)C(=O)CN(C)C)[C@@H](c2ccccc2)[C@@H]1CO` the CPE inhibition was -6.71% (inactive).
In the case of `C[C@@H]1CN([C@H](C)CO)C(=O)c2cc(NC(=O)CCCCCC(=O)Nc3ccccc3N)ccc2O[C@@H]1CN(C)Cc1ccncc1`, the CPE inhibition is reported as -1.11% (inactive).
With `O=C(N[C@H]1CC[C@H](CCNS(=O)(=O)c2ccc(F)cc2)O[C@H]1CO)C1CCC1` the CPE inhibition was 0.0715% (inactive).
In the case of `CCC(=O)N(C)C[C@H]1Oc2ncc(C#C[C@@H](C)O)cc2C(=O)N([C@@H](C)CO)C[C@H]1C`, the CPE inhibition is reported as 9.17% (inactive).
In the case of `CCCNC(=O)N1[C@@H]2CNC[C@H]1C2c1ccc(-c2ccccc2)cc1` (some centres undefined), the CPE inhibition is reported as -5.46% (inactive) and 6.08% (inactive).
For `C[C@@H]1CN([C@H](C)CO)C(=O)c2cccc(NC(=O)c3ccncc3)c2O[C@@H]1CN(C)S(=O)(=O)c1cn(C)cn1`, the CPE inhibition was 15% (inactive).
In the case of `COCc1cn(CC[C@H]2CC[C@@H](NC(=O)Nc3ccc(OC)cc3)[C@@H](CO)O2)nn1`, the CPE inhibition is reported as 0.762% (inactive).
In the case of `Fc1ccc(-c2csc(-c3ccc(C4SCCS4)cc3)n2)cc1F`, the CPE inhibition is reported as 38.4% (active).
With `CN1c2ccc(-c3ccc(C#N)cc3)cc2[C@@H]2[C@@H](CCN2S(=O)(=O)c2cccc(F)c2)[C@@H]1CO` the CPE inhibition was 2.27% (inactive).
In the case of `CCN(Cc1ccccc1)C(=O)CN1C(=S)NC(C)(C)CC1C` (centres undefined), the CPE inhibition is reported as 65.7% (active).
In the case of `O=C(C[C@H]1CC[C@H]2[C@@H](COC[C@H](O)CN2Cc2nccs2)O1)NCc1ccc(Oc2ccccc2)cc1`, the CPE inhibition is reported as 3.47% (inactive).
For `Cc1ccc(S(=O)(=O)N2[C@@H](c3ccccc3F)C(C(=O)O)=CC[C@H]2c2ccc(Cl)cc2)cc1`, the CPE inhibition was -10.7% (inactive).
With `COc1ccc(Cn2cc(CN3CCS(=O)(=O)N(Cc4ccc(-c5cccc(Cl)c5)cc4)C(C)C3=O)nn2)cc1` (centres undefined) the CPE inhibition was 3.05% (inactive).
With `COc1ccc(CN(C)C[C@H]2OCCCC[C@H](C)Oc3ccc(NC(=O)c4ccccc4)cc3C(=O)N([C@@H](C)CO)C[C@@H]2C)cc1` the CPE inhibition was 10.3% (inactive).
With `O=C(Cc1ccncc1)Nc1ccc2c(c1)[C@@H]1C[C@H](CC(=O)N3CCCCC3)O[C@H](CO)[C@@H]1O2` the CPE inhibition was -1.67% (inactive).
For `COc1ccc2c(C)c(CCC(=O)NC3CC3)c(=O)oc2c1C`, the CPE inhibition was 63.2% (active).
With `CC(C)c1nc2cc(C(=O)NC(C)c3cnn(C)c3)ccc2o1` (centres undefined) the CPE inhibition was 1.88% (inactive).
In the case of `COc1ccc(C(=O)NCCSc2ccccc2C)cc1`, the CPE inhibition is reported as -6.82% (inactive).
For `Cc1ccc(F)cc1S(=O)(=O)N[C@@H]1CCN(Cc2ccc(-c3ccccc3)cc2)C1`, the CPE inhibition was -7.61% (inactive).
For `CCCN(C)C[C@@H]1Oc2ncc(-c3ccccc3F)cc2C(=O)N([C@@H](C)CO)C[C@@H]1C`, the CPE inhibition was 38.8% (active).
For `C[C@@H]1CN([C@H](C)CO)C(=O)c2cc(NC(=O)C3CCCCC3)ccc2O[C@@H]1CN(C)CC1CCCCC1`, the CPE inhibition was 22.8% (active).
For `Cc1ccc(CN2CCCOCCS2(=O)=O)cc1`, the CPE inhibition was 40.2% (active).
In the case of `COC(=O)c1cc2c(c3c4cc(F)ccc4n(S(=O)(=O)c4ccccc4)c13)C(=O)N(Cc1ccccc1OC)C2`, the CPE inhibition is reported as 15.1% (inactive).
In the case of `O=C(C[C@@H]1CC[C@@H](NS(=O)(=O)c2ccccc2)[C@H](CO)O1)NCc1ccc(Cl)c(Cl)c1`, the CPE inhibition is reported as 3.78% (inactive).
In the case of `C[C@H]1CN([C@@H](C)CO)C(=O)Cc2cc(NC(=O)C3CC3)ccc2O[C@@H]1CN(C)S(=O)(=O)c1cccs1`, the CPE inhibition is reported as 0.692% (inactive).
For `CCNC(=O)[C@@H]1[C@@H](CO)[C@@H]2Cn3c(ccc(C4=CCCCC4)c3=O)[C@@H]2N1Cc1ccccc1F`, the CPE inhibition was 2.99% (inactive).
With `Cc1nccn1-c1ccc(NC(=O)[C@H]2O[C@@H](n3ccc(=O)[nH]c3=O)[C@H](O)[C@@H]2O)cc1` the CPE inhibition was 1.75% (inactive).
For `CO[C@@H]1CN(C)C(=O)c2cc(NC(=O)C3CC3)ccc2OC[C@H](C)N(C(=O)CN2CCOCC2)C[C@@H]1C`, the CPE inhibition was -10.9% (inactive) and -2.35% (inactive).
In the case of `O=C(NCc1ccccc1)C1CCN(C(=O)Cc2ccccc2)CC1`, the CPE inhibition is reported as -10.5% (inactive).
In the case of `COc1ccc(S(=O)(=O)Nc2ccc3c(c2)CC(=O)N([C@H](C)CO)C[C@H](C)[C@@H](CN(C)C(=O)NC(C)C)O3)cc1`, the CPE inhibition is reported as 21.3% (active).
For `CC(C)(C)OC(=O)C[C@@H]1C/C=C\C[C@H](CC(=O)N[C@@H](CO)Cc2ccccc2)C(=O)N[C@H](Cc2ccccc2)COC1=O`, the CPE inhibition was 21.2% (active).
With `C[C@H](CO)N1C[C@H](C)[C@@H](CN(C)C(=O)Nc2ccc3c(c2)OCO3)Oc2ccc(NC(=O)NC3CCCCC3)cc2CC1=O` the CPE inhibition was 9.47% (inactive).
In the case of `O=C(NCc1ccccc1)c1ccc(S(=O)(=O)Nc2cccc(C(F)(F)F)c2)cc1`, the CPE inhibition is reported as 2.44% (inactive).
In the case of `CO[C@@H](CN(C)C(=O)c1cnccn1)[C@H](C)CN([C@H](C)CO)S(=O)(=O)c1ccc(C)cc1`, the CPE inhibition is reported as -0.652% (inactive).
